# Many of the other results were omitted from the sample, so the strongest signals are more common in it than they were.
# B1: Agalectin (Anopheles gambiae) (protein)
# chain: MSNRPFTAKFPRYPENGDEVFIRGKLKDDAKSFSVNFCLPRPAQVAEHQTPPYIALHFKTIYDERDDTSRVVLNWKNLQWQQEEVLDNYWHVDRSQTFRVVFRLHEDCIKVFVNSVDHPPDYQFPVQLPLDQIESIELWDDVEHVEEISFRYDNGNSY
# Columns and labels:
# Experiment in all cases: glycan array binding signal (z-score within array); higher = stronger binding
# Conditions in all cases: glycan notation: IUPAC condensed, linker removed
# [1] = molecular target: Fuc(a1-2)Gal(b1-3)GlcNAc(b1-2)Man(a1-3)[Fuc(a1-2)Gal(b1-3)GlcNAc(b1-2)Man(a1-6)]Man(b1-4)GlcNAc(b1-4)GlcNAc
# In short: (§1)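 From the Consortium for Functional Glycomics database, 3228 arrays were curated, keeping only those whose protein sequence was available. Binding is given as a within-array Z-score averaged across arrays sharing a protein sequence and across linkers. Negative Z-scores can be read as non-binding.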
# [2] = molecular target: Fuc(a1-2)Gal(b1-3)GlcNAc(b1-3)[Fuc(a1-2)Gal(b1-3)GlcNAc(b1-6)]GalNAc
# In short: as §1
# [3] = molecular target: Fuc(a1-2)Gal(b1-4)GlcNAc(b1-3)Gal(b1-4)GlcNAc(b1-2)Man(a1-3)[Fuc(a1-2)Gal(b1-4)GlcNAc(b1-3)Gal(b1-4)GlcNAc(b1-2)Man(a1-6)]Man(b1-4)GlcNAc(b1-4)GlcNAc
# In short: as §1
# [4] = molecular target: Fuc(a1-2)Gal(b1-4)GlcNAc(b1-3)[Fuc(a1-2)Gal(b1-4)GlcNAc(b1-6)]GalNAc
# In short: as §1
# [5] = molecular target: Fuc(a1-2)Gal(b1-4)GlcNAc6S
# In short: as §1
# [6] = molecular target: Fuc(a1-2)Gal6S(b1-3)GlcNAc6S
# In short: as §1
# [7] = molecular target: Fuc(a1-2)[GalNAc(a1-3)]Gal(b1-4)GlcNAc(b1-6)GalNAc
# In short: as §1
# [8] = molecular target: Fuc(a1-2)[GalNAc(a1-3)]Gal(b1-4)[Fuc(a1-3)]GlcNAc(b1-3)GalNAc
# In short: as §1
# [9] = molecular target: Fuc(a1-3)GlcNAc
# In short: as §1
# [10] = molecular target: Fuc(a1-3)[Gal(b1-4)]Glc6S
# In short: as §1
# [11] = molecular target: Fuc(a1-3)[Gal(b1-4)]GlcNAc6S
# In short: as §1
# [12] = molecular target: Fuc(a1-3)[Gal3S(b1-4)]GlcNAc6S
# In short: as §1
# [13] = molecular target: Gal(a1-3)Gal(b1-4)[Fuc(a1-3)]GlcNAc
# In short: as §1
# [14] = molecular target: Gal(b1-3)GalNAc
# In short: as §1
# [15] = molecular target: Gal(b1-3)GalNAc(a1-3)[Fuc(a1-2)]Gal(b1-4)Glc
# In short: as §1
# [16] = molecular target: Gal(b1-3)GlcNAc(b1-2)Man(a1-3)[Gal(b1-3)GlcNAc(b1-2)Man(a1-6)]Man(b1-4)GlcNAc(b1-4)GlcNAc
# In short: as §1
# [17] = molecular target: Gal(b1-3)GlcNAc(b1-3)Gal(b1-4)GlcNAc
# In short: as §1
# [18] = molecular target: Gal(b1-3)GlcNAc(b1-3)Gal(b1-4)GlcNAc(b1-2)[Gal(b1-3)GlcNAc(b1-3)Gal(b1-4)GlcNAc(b1-6)]Man(a1-6)[Gal(b1-3)GlcNAc(b1-3)Gal(b1-4)GlcNAc(b1-2)Man(a1-3)]Man(b1-4)GlcNAc(b1-4)[Fuc(a1-6)]GlcNAc
# In short: as §1
# [19] = molecular target: Gal(b1-3)GlcNAc(b1-6)[Gal(b1-3)]GalNAc
# In short: as §1
# [20] = molecular target: Gal(b1-3)GlcNAc6S
# In short: as §1
# [21] = molecular target: Gal(b1-3)[Neu5Ac(b2-6)]GalNAc
# In short: as §1
# [22] = molecular target: Gal(b1-4)GlcNAc(b1-2)Man(a1-6)[GlcNAc(b1-2)Man(a1-3)]Man(b1-4)GlcNAc(b1-4)GlcNAc
# In short: as §1
# [23] = molecular target: Gal(b1-4)GlcNAc(b1-3)Gal(b1-4)GlcNAc(b1-3)Gal(b1-4)GlcNAc(b1-2)Man(a1-3)[Gal(b1-4)GlcNAc(b1-3)Gal(b1-4)GlcNAc(b1-3)Gal(b1-4)GlcNAc(b1-2)Man(a1-6)]Man(b1-4)GlcNAc(b1-4)GlcNAc
# In short: as §1
# [24] = molecular target: Gal(b1-4)GlcNAc(b1-3)Gal(b1-4)GlcNAc(b1-3)Gal(b1-4)GlcNAc(b1-3)Gal(b1-4)GlcNAc(b1-2)Man(a1-3)[Gal(b1-4)GlcNAc(b1-3)Gal(b1-4)GlcNAc(b1-3)Gal(b1-4)GlcNAc(b1-3)Gal(b1-4)GlcNAc(b1-2)Man(a1-6)]Man(b1-4)GlcNAc(b1-4)[Fuc(a1-6)]GlcNAc
# In short: as §1
# [25] = molecular target: Gal(b1-4)GlcNAc(b1-3)Gal(b1-4)GlcNAc(b1-3)Gal(b1-4)GlcNAc(b1-3)Gal(b1-4)GlcNAc(b1-2)[Gal(b1-4)GlcNAc(b1-3)Gal(b1-4)GlcNAc(b1-3)Gal(b1-4)GlcNAc(b1-3)Gal(b1-4)GlcNAc(b1-6)]Man(a1-6)[Gal(b1-4)GlcNAc(b1-3)Gal(b1-4)GlcNAc(b1-3)Gal(b1-4)GlcNAc(b1-3)Gal(b1-4)GlcNAc(b1-2)Man(a1-3)]Man(b1-4)GlcNAc(b1-4)[Fuc(a1-6)]GlcNAc
# In short: as §1
# [26] = molecular target: Gal(b1-4)GlcNAc(b1-3)GalNAc
# In short: as §1
# [27] = molecular target: Gal(b1-6)Gal
# In short: as §1
binder,measurement,setting,value
B1,glycan array binding signal (z-score),[1],5.71
same,glycan array binding signal (z-score),[2],4.19
same,glycan array binding signal (z-score),[3],-0.148
same,glycan array binding signal (z-score),[4],-0.321
same,glycan array binding signal (z-score),[5],-0.769
same,glycan array binding signal (z-score),[6],-0.208
same,glycan array binding signal (z-score),[7],0.074
same,glycan array binding signal (z-score),[8],-0.12
same,glycan array binding signal (z-score),[9],-1.07
same,glycan array binding signal (z-score),[10],-0.632
same,glycan array binding signal (z-score),[11],0.34
same,glycan array binding signal (z-score),[12],-0.759
same,glycan array binding signal (z-score),[13],-0.066
same,glycan array binding signal (z-score),[14],-0.47
same,glycan array binding signal (z-score),[15],-0.559
same,glycan array binding signal (z-score),[16],1.66
same,glycan array binding signal (z-score),[17],-0.854
same,glycan array binding signal (z-score),[18],3.14
same,glycan array binding signal (z-score),[19],-1.37
same,glycan array binding signal (z-score),[20],-1.14
same,glycan array binding signal (z-score),[21],0.408
same,glycan array binding signal (z-score),[22],-0.688
same,glycan array binding signal (z-score),[23],2.89
same,glycan array binding signal (z-score),[24],3.26
same,glycan array binding signal (z-score),[25],-0.07
same,glycan array binding signal (z-score),[26],-0.509
same,glycan array binding signal (z-score),[27],-1.18

# Source: the supplement of paper PMC8728848
